We go through 7 molecules from PubChem BioAssay (EPA / NIEHS).

Holding throughout (conditions): mRNA level, 48 h; actives raise or lower the signal
Read-out in assay [1]: Intercellular Adhesion Molecule 1 (ICAM1), ICAM1 (gene 3383)
Kind of assay: LTEA_HepaRG_ICAM1: Life Technologies and Expression Analysis (LTEA) Assay for Intercellular Adhesion Molecule 1 (ICAM1) using HepaRG (AID 2283507). The gist of the method: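 HepaRG, 48 h exposure, 8-pt half-log series from 100 uM, 0.5% DMSO vehicle, duplicates. Readout: TaqMan qRT-PCR mRNA, housekeeping-normalized (ACTB/GAPDH/POLR2A). Bidirectional curve fit vs DMSO baseline.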

Read-out in assay [2]: Insulin-like growth factor-binding protein 1 (IGFBP1), IGFBP1 (gene 3484)
Description: LTEA_HepaRG_IGFBP1: Life Technologies and Expression Analysis (LTEA) Assay for Insulin-like growth factor-binding protein 1 (IGFBP1) using HepaRG (AID 2283508). The gist of the method:
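qRT-PCR mRNA read-out (TaqMan, Fluidigm array), normalised to three housekeeping genes; HepaRG cells, 48 h exposure, 8-pt half-log series from 100 uM, 0.5% DMSO vehicle; bidirectional curve fit vs DMSO baseline.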

Read-out in assay [3]: Interleukin 6 (IL6), IL6 (gene 3569)
Description: LTEA_HepaRG_IL6: Life Technologies and Expression Analysis (LTEA) Assay for Interleukin 6 (IL6) using HepaRG (AID 2283509). Summed up:
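qRT-PCR read-out of IL6 transcript, normalized to three housekeeping genes, after 48 h chemical exposure of HepaRG cells; 8-point half-log series, top 100 uM, 0.5% DMSO vehicle. Bidirectional curve fitting against DMSO baseline.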

Read-out in assay [4]: Interleukin 6 Receptor (IL6R), IL6R (gene 3570)
Description: LTEA_HepaRG_IL6R: Life Technologies and Expression Analysis (LTEA) Assay for Interleukin 6 Receptor (IL6R) using HepaRG (AID 2283510). Summed up: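 IL6R transcript level by qRT-PCR after 48 h chemical exposure (8-point, half-log, max 100 uM, 0.5% DMSO vehicle) of HepaRG cells in serum-free induction medium. Normalized to three housekeeping genes; curves fitted in both directions relative to DMSO.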

Read-out in assay [5]: Potassium channel subfamily K member 1 (KCNK1), KCNK1 (gene 3775)
Kind of assay: LTEA_HepaRG_KCNK1: Life Technologies and Expression Analysis (LTEA) Assay for Potassium channel subfamily K member 1 (KCNK1) using HepaRG (AID 2283511). Summed up: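 HepaRG, 48 h exposure, 8-pt half-log series top 100 uM, 0.5% DMSO vehicle, duplicates. Readout: KCNK1 transcript by qRT-PCR (Fluidigm array), housekeeping-normalized; bidirectional curve fit relative to DMSO baseline.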

Read-out in assay [6]: JUN Transcription Factor, JUN (gene 3725)
Description: LTEA_HepaRG_JUN: Life Technologies and Expression Analysis (LTEA) Assay for JUN Transcription Factor using HepaRG (AID 2283513). The gist of the method:
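mRNA measured by TaqMan qRT-PCR after 48 h chemical exposure of HepaRG cultures; normalization to three housekeeping genes. Duplicate eight-point half-log curves from 100 uM in 0.5% DMSO; gain or loss fitted against DMSO baseline.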

Read-out in assay [7]: Lipase C (LIPC), LIPC (gene 3990)
Kind of assay: LTEA_HepaRG_LIPC: Life Technologies and Expression Analysis (LTEA) Assay for Lipase C (LIPC) using HepaRG (AID 2283514). Summed up:
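HepaRG, 48 h exposure, 8-pt half-log series from 100 uM in 0.5% DMSO, duplicates. Readout: LIPC mRNA by Fluidigm qRT-PCR, housekeeping-normalized (ACTB/GAPDH/POLR2A). Gain or loss fitted bidirectionally against DMSO baseline.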

Read-out in assay [8]: Lipoprotein lipase (LPL), LPL (gene 4023)
Description: LTEA_HepaRG_LPL: Life Technologies and Expression Analysis (LTEA) Assay for Lipoprotein lipase (LPL) using HepaRG (AID 2283515). Summed up: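 HepaRG, 48 h exposure, 8-pt half-log dilutions from 100 uM, 0.5% DMSO vehicle, duplicates; qRT-PCR (Fluidigm array) of LPL mRNA vs housekeeping genes; bidirectional curve fit relative to DMSO baseline.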

Read-out in assay [9]: matrix metalloproteinase-10 (MMP10), MMP10 (gene 4319)
Kind of assay: LTEA_HepaRG_MMP10: Life Technologies and Expression Analysis (LTEA) Assay for matrix metalloproteinase-10 (MMP10) using HepaRG (AID 2283517). The gist of the method: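 Transcript levels come from Fluidigm qRT-PCR normalized to three housekeeping genes, with curves fitted bidirectionally against 0.5% DMSO. Human HepaRG cells were dosed for 48 hours at concentrations up to 100 uM.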

Read-out in assay [10]: matrix metalloproteinase-3 (MMP3), MMP3 (gene 4314)
Kind of assay: LTEA_HepaRG_MMP3: Life Technologies and Expression Analysis (LTEA) Assay for matrix metalloproteinase-3 (MMP3) using HepaRG (AID 2283519). The gist of the method:
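qRT-PCR read-out of MMP3 mRNA (normalised to three housekeeping genes) in HepaRG liver cells after 48 h chemical exposure; 8-point half-log series, top 100 uM, 0.5% DMSO vehicle. Bidirectional curve fitting against DMSO baseline.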

Read-out in assay [11]: Paternally Expressed 10 (PEG10), PEG10 (gene 23089)
Kind of assay: LTEA_HepaRG_PEG10: Life Technologies and Expression Analysis (LTEA) Assay for Paternally Expressed 10 (PEG10) using HepaRG (AID 2283520).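 For AC50: differentiated HepaRG human liver cells in serum-free induction medium with 0.5% DMSO; PEG10 transcript by qRT-PCR normalised to ACTB GAPDH and POLR2A.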 Summed up: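 PEG10 transcript measured by Fluidigm qRT-PCR, normalized to three housekeeping genes, in HepaRG cells treated 48 h (highest 100 uM, half-log steps, 0.5% DMSO vehicle). Cells plated 48 h before switching to serum-free induction medium.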

Read-out in assay [12]: Nuclear factor NF-kappa-B p105 subunit (Homo sapiens) (UniProt P19838)
Description: LTEA_HepaRG_NFKB1: Life Technologies and Expression Analysis (LTEA) Assay for Nuclear Factor Kappa B Subunit 1 (NFKB1) using HepaRG (AID 2283521).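 Note: differentiated human HepaRG liver cells in serum-free induction medium; TaqMan qRT-PCR transcript normalised to ACTB GAPDH and POLR2A housekeeping genes.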 The gist of the method: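 Human HepaRG cells receive eight half-log concentrations, highest 100 uM, for 48 h. NFKB1 expression is then quantified by qRT-PCR and analysed for up- or down-regulation relative to 0.5% DMSO vehicle.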

Read-out in assay [13]: Protein phosphatase 2A (PPP2R4), PTPA (gene 5524)
Description: LTEA_HepaRG_PPP2R4: Life Technologies and Expression Analysis (LTEA) Assay for Protein phosphatase 2A (PPP2R4) using HepaRG (AID 2283522). Summed up:
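Expression was quantified by Fluidigm qRT-PCR normalised to three housekeeping genes after 48 h treatment. Human HepaRG cells received an 8-point series from 100 µM downward by half-logs, in duplicate with 0.5% DMSO vehicle and 1 mM phenobarbital as induction control.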

Read-out in assay [14]: Phosphatase and tensin (PTEN), PTEN (gene 5728)
Kind of assay: LTEA_HepaRG_PTEN: Life Technologies and Expression Analysis (LTEA) Assay for Phosphatase and tensin (PTEN) using HepaRG (AID 2283523). Summed up:
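HepaRG, 48 h exposure, 8-pt half-log series from 100 uM top, 0.5% DMSO vehicle, duplicates. Readout: Fluidigm qRT-PCR of PTEN transcript; housekeeping normalization (ACTB, GAPDH, POLR2A). Gain or loss fitted relative to DMSO baseline.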

Read-out in assay [15]: solute carrier (SLC22A1), SLC22A1 (gene 6580)
Kind of assay: LTEA_HepaRG_SLC22A1: Life Technologies and Expression Analysis (LTEA) Assay for solute carrier (SLC22A1) using HepaRG (AID 2283524).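 For AC50: differentiated human HepaRG liver cells in serum-free induction medium.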 The gist of the method: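 qRT-PCR readout (TaqMan, Fluidigm arrays) of SLC22A1 transcript, normalized to three housekeeping genes; bidirectional curve fit relative to 0.5% DMSO vehicle. Differentiated human HepaRG cells, 48 h chemical exposure, top concentration 100 uM, half-log steps, eight points.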

Read-out in assay [16]: Pyruvate Dehydrogenase Kinase 4 (PDK4), PDK4 (gene 5166)
Description: LTEA_HepaRG_PDK4: Life Technologies and Expression Analysis (LTEA) Assay for Pyruvate Dehydrogenase Kinase 4 (PDK4) using HepaRG (AID 2283525). Summed up:
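HepaRG (human liver line), 48 h chemical exposure, 8-pt half-log CRC top 100 uM, 0.5% DMSO vehicle, duplicates. Readout: TaqMan qRT-PCR of PDK4 mRNA, housekeeping-normalized; gain/loss fit relative to DMSO baseline.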

Read-out in a further assay: MYC, MYC (gene 4609)
Description: LTEA_HepaRG_MYC: Life Technologies and Expression Analysis (LTEA) Assay for MYC using HepaRG (AID 2283518). Summed up:
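qRT-PCR read-out of MYC transcript (Fluidigm TaqMan, housekeeping-normalized) after 48 h chemical exposure of HepaRG cells; eight concentrations, top 100 uM, half-log steps. Bidirectional curve fitting against 0.5% DMSO vehicle baseline.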

Read-out in assay [17]: Keratin 19 (KRT19), KRT19 (gene 3880)
Description: LTEA_HepaRG_KRT19: Life Technologies and Expression Analysis (LTEA) Assay for Keratin 19 (KRT19) using HepaRG (AID 2283512). Summed up: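 HepaRG, 48 h chemical exposure, 8-pt half-log CRC from 100 uM, 0.5% DMSO vehicle, duplicates. Readout: TaqMan qRT-PCR of KRT19 mRNA, housekeeping-normalized (ACTB/GAPDH/POLR2A). Bidirectional fit vs DMSO baseline.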

Read-out in assay [18]: MicroRNA 122 (MIR122), gene 406906
Description: LTEA_HepaRG_MIR122: Life Technologies and Expression Analysis (LTEA) Assay for MicroRNA 122 (MIR122) using HepaRG (AID 2283516). Note: the transcript read is the microRNA miR-122. The gist of the method: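 Expression measured by microfluidic qRT-PCR with three housekeeping genes for normalisation, after 48 h treatment of HepaRG cultures. Eight concentrations (top 100 uM, half-log steps, 0.5% DMSO vehicle) in duplicate; gain or loss fitted relative to vehicle.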

Activity calls are given as the source filed them. Rule for the calls: active = hit-call score of the fitted dose curve at least 0.9, where 1 is the maximum; inactive = score below 0.9.

Chain of Nuclear factor NF-kappa-B p105 subunit (Homo sapiens) (P19838 whole entry, looked up): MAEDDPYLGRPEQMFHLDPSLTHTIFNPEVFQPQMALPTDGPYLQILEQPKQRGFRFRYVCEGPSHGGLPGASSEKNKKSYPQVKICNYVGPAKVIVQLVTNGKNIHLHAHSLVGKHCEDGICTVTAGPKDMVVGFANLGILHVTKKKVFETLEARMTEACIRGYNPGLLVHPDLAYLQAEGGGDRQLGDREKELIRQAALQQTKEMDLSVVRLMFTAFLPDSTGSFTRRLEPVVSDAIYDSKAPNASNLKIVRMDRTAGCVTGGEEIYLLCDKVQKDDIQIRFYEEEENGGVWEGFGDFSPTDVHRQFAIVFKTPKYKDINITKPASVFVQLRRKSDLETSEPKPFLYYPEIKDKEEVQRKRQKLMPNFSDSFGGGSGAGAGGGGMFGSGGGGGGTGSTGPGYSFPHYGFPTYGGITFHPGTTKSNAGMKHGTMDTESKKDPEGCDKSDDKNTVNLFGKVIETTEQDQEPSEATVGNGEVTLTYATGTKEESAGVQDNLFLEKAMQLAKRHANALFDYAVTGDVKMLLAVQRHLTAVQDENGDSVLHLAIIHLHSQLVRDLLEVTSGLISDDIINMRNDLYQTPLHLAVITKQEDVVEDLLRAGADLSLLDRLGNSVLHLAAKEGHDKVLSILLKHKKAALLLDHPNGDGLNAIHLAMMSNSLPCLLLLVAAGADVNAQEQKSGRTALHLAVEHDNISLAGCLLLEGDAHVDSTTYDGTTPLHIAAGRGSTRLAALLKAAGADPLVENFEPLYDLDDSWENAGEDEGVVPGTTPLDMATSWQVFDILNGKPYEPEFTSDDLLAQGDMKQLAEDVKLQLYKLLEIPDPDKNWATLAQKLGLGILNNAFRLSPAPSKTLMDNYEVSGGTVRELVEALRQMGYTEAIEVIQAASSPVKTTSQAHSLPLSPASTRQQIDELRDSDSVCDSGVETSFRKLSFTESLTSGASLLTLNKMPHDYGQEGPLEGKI

On to `CN1C(=O)CC[C@H]1c1cccnc1`, for which the result in assay [1], in assay [2], in [3], in assay [4], in [5] and in [6] was inactive. Further, the molecule was classed as inactive in assay [7], in [8], in [9], in assay [10], in [11] and in [12]. Also, the molecule was classed as inactive in assay [13], in assay [14], in assay [15] and in [16].
Broadly, the AC50 is the concentration at which the activity in the assay is half-maximal. Regarding `CC1(C)NC(=O)N(c2ccc([N+](=O)[O-])c(C(F)(F)F)c2)C1=O`, the molecule was classed as inactive in assay [1], in assay [4], in assay [5], in [6], in assay [9] and in assay [13]. Besides, the outcome in assay [14] was inactive. Further, the AC50 in assay [2] is 90.2 µM (active); in assay [3] it was 83.7 µM (active); in assay [7] it was 89.7 µM (active); in assay [8] it was 76.2 µM (active); with MYC, MYC (gene 4609), 81.8 µM (active); in assay [11], 15.7 µM (active). The AC50 in assay [15] was 74.3 µM (active); in [16], 80.1 µM (active).
In the case of `CCCCOC(=O)CC(CC(=O)OCCCC)(OC(C)=O)C(=O)OCCCC`, the molecule was called inactive in assay [1], in assay [2], in assay [3], in assay [4], in assay [5] and in [6]. Also, the result in assay [7], in [8], in assay [9], in assay [10], in assay [11] and in assay [12] was inactive. Moreover, the molecule was classed as inactive in assay [13], in [14], in assay [15] and in [16].
For the molecule `Cc1ncc(CO)c(CO)c1O`, the molecule was called inactive in assay [1], in assay [2], in assay [3], in assay [4], in [5] and in [17]. The outcome was “inactive” in assay [6]; “inactive” in [7]; “inactive” in assay [8]; “inactive” in assay [9]; “inactive” with MYC, MYC (gene 4609); “inactive” in assay [11]. The call in [13], in [14], in assay [15] and in assay [16] was inactive.
On to `CCO[Si](CCCNC(N)=O)(OCC)OCC`, for which the molecule was classed as inactive in [1], in [2], in assay [3], in assay [4], in assay [5] and in [17]. In addition, the molecule was classed as inactive in [6], in assay [7], in assay [8], in assay [9], in [10] and in assay [11]. Also, the outcome in [13], in assay [14], in [15] and in [16] was inactive.
Take `O=C(OCCCCCCOC(=O)c1ccccc1)c1ccccc1`: the outcome in assay [1], in assay [2], in [3], in assay [4], in assay [5] and in assay [6] was inactive. Also, the result in assay [7], in assay [8], in [9], in [10], in [11] and in [12] was inactive. Also, the call in assay [13], in assay [14], in assay [15] and in [16] was inactive.
`Cc1cn([C@H]2C[C@H](N=[N+]=[N-])[C@@H](CO)O2)c(=O)[nH]c1=O`: the molecule was called inactive in assay [1], in [2], in assay [3], in assay [4], in [5] and in [17]. In addition, the outcome in assay [6] was “inactive”; in [7], “inactive”; in [8], “inactive”; in [18], “inactive”; in assay [9] it was “inactive”; in the assay with MYC, MYC (gene 4609) it was “inactive”. The molecule was classed as inactive in assay [11], in assay [12], in assay [13], in [14], in [15] and in assay [16].
